Results taken from PubChem BioAssay (NCI).
The panel holds about 83,000 compounds, 20% with a hit somewhere; the sample as a whole holds those more often.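 In brief: 96-well plates, 48 h treatment, single concentration, percent growth endpoint.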 Values without a mark were called inactive. The source made the active and inactive calls. How the source made its calls: active means growth percent below 10; inactive means the rest.

The compounds below were run on KM12 colon (assay: NCI-60 one-dose screen, 48 h (100 = growth as untreated, 0 = no growth, -100 = all killed)). Conditions: 10 µM unless noted.

**Q.** How did the growth turn out when `Cc1cccc(-c2ccccc2Oc2ccc3nnc(Cl)n3n2)c1` was run?
**A.** 106%

**Q.** With `C[C@H](NC(=O)c1ccc2c(-c3ccc(C(F)(F)F)cc3)cccc2c1)c1ccccn1` as the compound, how does the growth read?
**A.** 47.5%

**Q.** Which growth does the source give for `Cc1ccc(C(=O)Nc2cc(-c3ccccc3)cc(C(F)(F)F)c2)cc1C#Cc1cnc2cccnn12` here?
**A.** 41.9%

**Q.** Which growth does the source give for `O=[N+]([O-])c1cccc(-c2nnc3c(/C=C/c4ccc(F)cc4)nc4ccccc4n23)c1` here?
**A.** 97.6%

**Q.** How did the growth turn out when `O=C1Nc2cc(-c3ccc(NS(=O)(=O)c4ccc(C(F)(F)F)cc4)cc3)ccc2/C1=C/c1ccc[nH]1` was run?
**A.** 20.8%

These compounds were tested on MDA-MB-468 breast in the same assay as above. Conditions: 10 µM unless noted.

**Q.** How did the growth turn out when `CC1=C(C(=O)Nc2ccccc2)C(c2cccc3ccccc23)n2c(nc3ccccc32)N1` (configuration not stated) was run?
**A.** 49.9%

**Q.** How did the growth turn out when `COc1ccc(NC(=O)CSc2nnc(-c3ccc(-c4nc5ccccc5[nH]4)cc3)o2)cc1` was run?
**A.** 86.5%

**Q.** For `COc1cc2cc(C(=O)N3C[C@@H](CCl)c4c3cc(OC(=O)N(C)CCSSCCN3CCOCC3)c3ccccc43)[nH]c2c(OC)c1OC`, which growth is on record?
**A.** -77.3% (active)

**Q.** `CC(=O)C[n+]1cccc2c3ccccc3ccc21` was tested. Which growth did it give?
**A.** 8.54% (active)

**Q.** How did the growth turn out when `CC[C@]12C=CCN3CC[C@]4(C(=C(C(=O)OC)C1)Nc1cc(OC)c([C@@H]5[C@H]6O[C@H]6[C@@]6(CC)CC(C(=O)OC)=C7Nc8cc(O)ccc8[C@@]78CCN5[C@@H]68)cc14)[C@@H]32` was run?
**A.** -48.9% (active)

**Q.** For `Cc1ccccc1Nc1nnc(-c2c[nH]c3ccccc23)o1`, which growth is on record?
**A.** -35.5% (active)

**Q.** With `COc1cncc(-c2ccc3ncnc(N4CCc5ccc(Cl)cc54)c3c2)c1` as the compound, how does the growth read?
**A.** -67.4% (active)

**Q.** Which growth does the source give for `Clc1ccc2c(NCCNC34CC5CC(CC(C5)C3)C4)ccnc2c1` here?
**A.** -92.3% (active)

**Q.** Which growth does the source give for `Cn1cc(-c2cc(N)n3nc(-c4c[nH]c5ccccc45)cc3n2)c2cc(Br)ccc21` here?
**A.** -80.8% (active)

**Q.** How did the growth turn out when `Cc1nn(-c2ccccc2)c2nc(C)n(CC(=O)N/N=C/c3cccc([N+](=O)[O-])c3)c(=O)c12` was run?
**A.** 93.3%

**Q.** `Cc1ccc(S(=O)(=O)Nc2ccc(-c3ccc4c(c3)NC(=O)/C4=C\c3ccc[nH]3)cc2)cc1` was tested. Which growth did it give?
**A.** -25.8% (active)

**Q.** With `O=C1c2cccc3c(N4CCN(c5ccccc5)CC4)ccc(c23)C(=O)N1c1cccc(-c2nn(-c3ccccc3)cc2-c2nc3ccccc3s2)c1` as the compound, how does the growth read?
**A.** 96.9%

**Q.** `COc1ccc(-c2cc(-c3cc(C(C)C)c(O)cc3C)nn2-c2ccc(S(N)(=O)=O)cc2)cc1` was tested. Which growth did it give?
**A.** -15.9% (active)

**Q.** How did the growth turn out when `Clc1ccc(-c2nc3c4c(-c5ccccc5)c(-c5ccccc5)n(Cc5ccccc5)c4ncn3n2)cc1` was run?
**A.** -40.4% (active)

**Q.** How did the growth turn out when `Cc1ccc(-c2cc(C(=O)N=Nc3c(O)[nH]c4ccc(F)cc34)c3ccccc3n2)cc1` was run?
**A.** 31.1%

**Q.** For `COc1ccc(/C=C/c2nc3ccccc3n3c(-c4cccc([N+](=O)[O-])c4)nnc23)cc1`, which growth is on record?
**A.** -65% (active)

**Q.** For `O=C(c1ccc(O)cc1)C1[C@H](c2ccc(Cl)cc2)[C@@H](c2ccccc2)NC12C(=O)Nc1ccccc12` (some centres not stated), which growth is on record?
**A.** -45.2% (active)

**Q.** With `N#C/C(=C1/C(=O)Nc2ccccc21)c1nnc(NC(=O)c2ccc(-n3c(=O)[nH]c4ccccc4c3=O)cc2)s1` as the compound, how does the growth read?
**A.** 12.9%

**Q.** With `CN(C(=O)CN1C(=O)/C(=C/c2ccco2)SC1=S)C1CCS(=O)(=O)C1` (configuration not stated) as the compound, how does the growth read?
**A.** 72%

**Q.** Which growth does the source give for `COc1c2c(cc3c1C(CCc1ccccc1)N(C)CC3)OCO2` (configuration not stated) here?
**A.** -61.8% (active)

**Q.** Which growth does the source give for `COc1cc(C2CC(c3ccc(F)cc3)=Nc3c(N)nc(N)nc3N2)ccc1Oc1nc(Nc2ccc(F)cc2)nc(N(C)C)n1` (configuration not stated) here?
**A.** -17.8% (active)

**Q.** With `CC(C)C[C@H](NC(=O)CNC(=O)C[C@H]1O[C@@H]2OC3(C)CC[C@H]4[C@H](C)CC[C@@H]([C@H]1C)[C@@]24O3)B(O)O` as the compound, how does the growth read?
**A.** -58.4% (active)

**Q.** `Cc1[nH]nc2ccc3nc(-c4cnn(CCO)c4)c4c(c3c12)CCCC4` was tested. Which growth did it give?
**A.** -0.783% (active)

**Q.** For `CCCN(CCC)S(=O)(=O)c1ccc(C(=O)O)cc1.CCCN(CCC)S(=O)(=O)c1ccc(C(=O)O)cc1.[Cl][Pt+2][Cl].[NH2-].[NH2-]`, which growth is on record?
**A.** -54.3% (active)

**Q.** `COc1ccc(N=Nc2c(N)nn3c(-c4ccc5c(c4)C=S=C5)ccnc23)cc1` was tested. Which growth did it give?
**A.** 16.6%

**Q.** How did the growth turn out when `O=C(NNC(=O)c1ccc(OCc2nc3ccc(Cl)cc3[nH]2)cc1)Nc1ccc(Cl)c(Cl)c1` was run?
**A.** -14.8% (active)

**Q.** With `Cc1nc(Nc2ccccn2)sc1C1=NNC(c2ccccc2F)C1` (configuration not stated) as the compound, how does the growth read?
**A.** -13.7% (active)

**Q.** `COc1ccc(-c2nc3ccccc3n2CC(=O)N=Nc2c(O)[nH]c3ccc(Br)cc23)cc1` was tested. Which growth did it give?
**A.** 56.1%

**Q.** Which growth does the source give for `CC[C@]12C=CCN3CC[C@@]4(c5ccc(OC)cc5N(C)[C@H]4[C@@](O)(C(=O)OC)[C@@H]1OC(=O)CCC[P+](c1ccc(OC)cc1)(c1ccc(OC)cc1)c1ccc(OC)cc1)[C@@H]32` here?
**A.** -92.1% (active)

**Q.** How did the growth turn out when `COc1ccc(-c2cc(C(=O)N=Nc3c(O)[nH]c4ccc(Cl)cc34)c3ccccc3n2)cc1OC` was run?
**A.** 98.9%

**Q.** With `Fc1ccc(Nc2nnc(-c3c[nH]c4ccccc34)o2)cc1` as the compound, how does the growth read?
**A.** 32.6%

**Q.** How did the growth turn out when `O=C(NN1C(=O)/C(=C/C=C/c2ccc([N+](=O)[O-])o2)SC1=S)c1ccc(O)cc1` was run?
**A.** -77.3% (active)

**Q.** `Cc1cccc(-c2ccccc2Oc2ccc3nnc(Cl)n3n2)c1` was tested. Which growth did it give?
**A.** 98.3%

**Q.** With `C[C@H](NC(=O)c1ccc2c(-c3ccc(C(F)(F)F)cc3)cccc2c1)c1ccccn1` as the compound, how does the growth read?
**A.** 7.67% (active)

**Q.** For `Cc1ccc(C(=O)Nc2cc(-c3ccccc3)cc(C(F)(F)F)c2)cc1C#Cc1cnc2cccnn12`, which growth is on record?
**A.** 62.9%

**Q.** `O=[N+]([O-])c1cccc(-c2nnc3c(/C=C/c4ccc(F)cc4)nc4ccccc4n23)c1` was tested. Which growth did it give?
**A.** 0.494% (active)

**Q.** `O=C1Nc2cc(-c3ccc(NS(=O)(=O)c4ccc(C(F)(F)F)cc4)cc3)ccc2/C1=C/c1ccc[nH]1` was tested. Which growth did it give?
**A.** -26.2% (active)
